# Most compounds without a hit are left out; they make up all but 2.7% or so of the library.
# MsrA inhibitor = inhibits bovine methionine sulfoxide reductase A; purified bovine MsrA, absorbance read-out; inhibition, % at 15.5 µM; 360,000 tested, 0.75% active; in the data active means inhibition above about 4.5%;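 further: 0% = vehicle wells with enzyme and 100% = reference inhibitor wells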
# NadD block = blocks S. aureus nicotinate mononucleotide adenylyltransferase. purified NadD enzyme, colorimetric absorbance read-out. inhibition, % at 20 µM. 360,000 tested, 0.78% active. AID 602399; in the data active means inhibition above about 26%
# rCAG binder = molecules binding r(CAG) RNA repeats | r(CAG) RNA repeat, TO-PRO-1 dye displacement fluorescence | inhibition, % at 3 µM | 370,000 tested, 1.3% active | AID 651821;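 active means inhibition above the plate cutoff, the mean of all test compounds on that plate plus 3 SD, cut at about 35% in these data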;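 further: 0% = DMSO alone and 100% = 100 µM mitoxantrone as full dye displacement; higher means more dye released from RNA so lower well fluorescence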
# bovine MsrA act = activates bovine MsrA enzyme; activation, % at 10.6 µM; purified bovine MsrA, absorbance read-out; 360,000 tested, 0.3% active; in the data active means activation above about 7.5%;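 further: 0% = vehicle and 100% = reference activator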
# NadD conf = NadD (S. aureus) inhibition, single concentration confirmation | shares compounds with NadD block | 2,000 tested, 13% active | purified S. aureus NadD, colorimetric enzyme assay | AID 624309 | inhibition, % at 20 µM; in the data active means inhibition mostly above about 42%, no sharp cut-off; inactive means mostly below about 42%
# * = called active by the depositor; . = not tested or not shown.
SMILES,MsrA inhibitor,NadD block,rCAG binder,bovine MsrA act,NadD conf
Nc1c(N(CCO)C(=O)c2ccccc2OCc2ccccc2Cl)c(=O)[nH]c(=O)n1Cc1ccccc1,-0.2,4.1,2.3,-2.9,.
CCOc1ccc(-c2nc(CSCC(=O)NCC3CCCO3)c(C)o2)cc1 (centres undefined),0.6,3.7,-7.6,-2.2,.
COc1ccc([C@@H]2CC=C(C(=O)O)[C@H](c3ccccc3F)N2S(=O)(=O)c2ccc(C)cc2)cc1OC,1.6,-1.0,31.9,-1.7,.
O=Cc1ccc(N2CCN(S(=O)(=O)c3ccc4c(c3)CC(=O)N4)CC2)cc1,1.8,23.6,28.3,-2.7,.
COc1cc2c(C#N)c(N3CCc4ccccc4C3)nc(N)c2c(N)n1,1.4,42.4*,31.9,-11.8,-3.3
Cc1ccc(NC(=O)COC(=O)c2ccc3c(c2)NC(=O)C2CCCN32)cc1 (centres undefined),2.0,38.0*,15.3,-4.1,31.5
Brc1ccc(-c2ccc(/C=N/Nc3nncc(-c4ccccc4)n3)o2)cc1,-1.3,28.7*,6.0,-9.9,8.7
Cc1ccccc1CN1CCCCC(NC(=O)c2ccccc2C(F)(F)F)C1=O (centres undefined),.,.,-0.2,.,.
Cn1cnnc1Sc1cc(N2CCN(S(=O)(=O)c3ccc(Cl)c(Cl)c3)CC2)ccc1[N+](=O)[O-],0.8,42.1*,5.6,-1.9,10.4
CN(c1ccccc1)S(=O)(=O)c1ccc(Cl)c(C(=O)Nc2ccc(-c3nc4ccccc4[nH]3)cc2)c1,4.3,33.5*,21.0,-4.2,39.6
Cc1noc(/C=C/c2ccco2)c1S(=O)(=O)N1CCC(C(=O)N2c3ccccc3CC2C)CC1 (centres undefined),3.7,38.5*,18.8,-0.9,6.0
CN(C)c1cccc(C(=O)NCc2ccc3c(c2)OCO3)c1,0.1,-0.5,2.2,-10.8,.
CSc1ccc(C=Nn2c(-c3cc(C)[nH]n3)n[nH]c2=S)cc1,.,.,9.8,.,.
COc1ccccc1NC(=O)C(=O)NNC(=O)COc1ccc2ccccc2c1,-0.9,33.6*,28.3,-2.6,33.2
COc1ccccc1NS(=O)(=O)c1ccc(N/N=C/c2c(C)nn(-c3ccccc3)c2N2CCCC2)c([N+](=O)[O-])c1,-0.6,38.0*,3.5,-4.1,14.1
N#CCC(=O)Nc1ccc(C(=O)OC(C(=O)Nc2ccc([N+](=O)[O-])cc2Br)c2ccccc2)cc1 (centres undefined),0.2,45.5*,31.2,-7.6,38.8
Cc1ccc(NC(=O)NNC(=O)c2cc3ccccc3cc2O)cc1,0.1,2.8,19.9,-2.4,.
CC(C)S(=O)(=O)CC(=O)c1ccc(Cl)cc1,-1.6,0.9,1.3,-12.9,.
CCOc1ccc(-n2c(=S)sc3c(=O)[nH]c(SCC(=O)N4CCC(C)CC4)nc32)cc1,3.7,21.0,14.9,-14.9,.
CCOC(=O)c1cc2c(=O)n3cccc(C)c3nc2n(Cc2ccco2)c1=NC(=O)c1ccccc1,2.4,32.3*,29.7,-5.4,11.4
COC(=O)c1cc(-c2ccc(C(C)(C)C)cc2)c(=O)n2c1CCC2,.,.,-0.7,.,.
O=C(Nc1ccc(F)cc1)OCCN1C(=O)CCC12CCC(c1ccccc1)CC2 (centres undefined),.,.,1.4,.,.
C/C(=C\c1cccc(Br)c1)C(=O)c1c(C)cc(C)[nH]c1=O,1.2,-5.3,-4.5,-2.3,.
O=C1NN(c2ccccc2)C(=O)/C1=C/c1ccc(-c2ccc(Cl)c(C(=O)O)c2)o1,-0.8,-0.7,11.5,-4.9,.
COc1ccc2c(c1)N(C)/C(=C1/SC(=NCc3ccccc3)N(c3ccccc3)C1=O)S2,0.8,30.6*,4.7,-0.9,16.8
SMILES,MsrA inhibitor,NadD block,rCAG binder,bovine MsrA act,NadD conf
CC(C)(C)c1ccc(OCC(=O)Nc2ccc3c4c(cccc24)C(=O)NC3=O)cc1,1.2,33.7*,-2.5,-2.1,2.5
CN=c1sc(C(=O)Nc2ccccc2)c(C)n1C,1.7,-5.6,-1.8,-4.0,.
O=c1[nH]c(C2CCCN(S(=O)(=O)c3cccc(Cl)c3)C2)nc2c1nnn2Cc1ccc2c(c1)OCCO2 (centres undefined),-0.2,58.3*,4.8,-3.8,57.3*
CC(C)C[C@@H](CN1CCC[C@H]1CN1C(=O)C(=O)NC[C@@H]1Cc1ccc(O)cc1)N1C[C@H](Cc2ccccc2)N(CC2CCCCCC2)C(=O)C1=O,0.1,38.1*,12.7,-9.2,31.7
CC(C)OCCCn1c(=N)c(C(N)=S)cc2c(=O)n3ccccc3nc21,1.6,25.6*,2.1,1.2,8.9
Nc1nc(=S)[nH]c2c1C1(CCCC1)Cc1ccccc1-2,-0.7,27.4,6.5,-12.5,.
Cc1cc(=O)[nH]c(SCC(=O)Nc2ncc(S(=O)(=O)c3ccc([N+](=O)[O-])cc3)s2)n1,2.6,10.9,26.3,-1.4,.
CC(=O)Nc1cccc2c1C(=O)N(c1ccccc1OC(C)=O)C2=O,0.7,-0.5,-3.8,-0.6,.
COc1ccc2nc(N3C(=O)/C(=C/c4ccccc4)NC3=S)sc2c1,-1.0,44.0*,33.5,-3.2,6.0
O=C(NCc1ccc(/C=N\NC(=O)C(=O)Nc2ccccc2Br)o1)C(=O)Nc1ccccc1,-0.5,35.7*,5.2,-1.1,7.5
CCOC(=O)c1cc2c(=O)n3ccccc3nc2n(Cc2ccco2)c1=NC(=O)c1ccc(OC)cc1,0.4,32.2*,29.7,-2.8,7.1
O=C(O)c1ccc2c(c1)C1C=CCC1C(c1ccncc1)N2 (centres undefined),-0.5,1.4,-0.7,-4.0,.
COc1ccc(NC(=O)CN(C)S(=O)(=O)c2ccc3c(c2)CCC(=O)N3)c(OC)c1,0.0,1.7,1.5,1.0,.
O=[N+]([O-])c1ccc(Nc2nc(NC3CCCCC3)nc(N3CCCC3)n2)cc1,-0.8,38.9*,1.3,-10.0,11.0
Nc1c(S(=O)(=O)c2ccccc2)c2nc3ccccc3nc2n1/N=C/c1ccco1,1.7,37.1*,26.6,3.0,4.5
NC(=O)CC(NC(=O)c1cccc(Br)c1)c1ccc(NC2CCC2)c([N+](=O)[O-])c1 (centres undefined),0.7,-3.4,13.5,-1.7,.
CN1CCN(C(=O)C[C@H]2CC[C@H]3[C@@H](COC[C@@H](O)CN3C(=O)C3CCCC3)O2)CC1,1.4,.,-0.6,.,.
CC(=O)c1ccc2c(c1)N(Cc1ccccc1)C(=O)C(C)S2 (centres undefined),-1.5,-3.7,-0.8,-0.5,.
Cc1cccc(NC(=O)c2nc[nH]c2C(=O)NCCCCNC(=O)c2[nH]cnc2C(=O)Nc2cccc(C)c2)c1,-1.0,36.7*,1.4,-2.4,10.8
O=C(/C=C/NNC(=O)c1cccc(Br)c1)c1cccc(Br)c1,1.4,29.8*,11.1,-0.8,23.7
Nc1nc(=S)[nH]c2c1C1(CCCCC1)Cc1ccccc1-2,-0.6,34.5*,0.8,-12.5,16.7
CCN(CC)C(=O)CC[C@@H]1CC[C@]2(CCCN(Cc3nccs3)C2)O1,.,.,1.9,.,.
COc1cc(C(=O)NCCc2c[nH]c3ccccc23)ccc1OCc1c(C)noc1C,0.1,-4.3,-6.5,-0.6,.
CCOc1ccc(C(=O)NCC(=O)N2CCC(C)CC2)cc1OCC,0.3,-4.2,-7.6,0.1,.
CC1(C(=O)NS(=O)(=O)c2ccccc2)CCN1C(=O)C1(c2ccc(Cl)cc2)CCC1 (centres undefined),-0.5,-2.3,27.1,-6.4,.
Cc1cc2[nH]c(=O)c(=O)[nH]c2cc1S(=O)(=O)N1CCN(c2cccc(C(F)(F)F)c2)CC1,1.1,30.9*,16.0,-10.8,49.8*
